An excerpt weighted towards active compounds, which were near 1.2% of everything screened.
VCAM1 TNFa inh: inhibitors of TNFa-induced VCAM1 expression, primary screen, imaging, HUVEC, TNFa stimulus, immunofluorescence; HUVEC TNFa-induced VCAM-1 immunofluorescence, high-content imaging; inhibition, % at 2 µM; 0.48% of 95,000 active;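 active = inhibition above the batch mean plus 3 SD, with images confirmed as a hit by eye, cut at about 37% in these data; inconclusive = inhibition above that limit but hit not confirmed in images; inactive = inhibition not above that limit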;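 note: 0% = TNF-stimulated DMSO wells and 100% = unstimulated control wells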
TNFa cytotox: cytotoxicity in TNFa-stimulated HUVEC, primary screen, cytotoxicity control for VCAM1 expression modulator project, imaging, Hoechst nuclei count. HUVEC TNFalpha-stimulated, Hoechst cell count. cell count reduction, % at 2 µM. 0.17% of 93,000 active;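 active = cell count reduction exceeding the screen mean by over 5 SD, scaled to untreated wells per plate, cut at about 78% in these data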;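 note: cells counted after 24 h of TNF alpha exposure following the 1 h pretreatment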
cytoskel mod: modifiers of F-actin cytoskeleton organization, primary screen, imaging, HUVEC, phalloidin staining, high-content imaging; AID 836, 2007; 0.18% of 91,000 active; HUVEC TNFa F-actin phalloidin imaging; inhibition, % at 2 µM;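 active = inhibition above the batch mean plus 3 SD and confirmed as a hit by visual image inspection, cut at about 30% in these data, passing the limit was not always enough; inconclusive = above the inhibition threshold but rejected on visual inspection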
E-sel TNF inh: E-selectin induction blockers in HUVEC – imaging, immunofluorescence, high content, primary screen | HUVEC TNFa-induced E-selectin immunofluorescence | inhibition, % at 2 µM | 0.71% of 120,000 active | AID 1246, 2008;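 active = inhibition above the batch mean plus 3 SD, and confirmed as a hit on visual image review, cut at about 43% in these data; inconclusive = passes the inhibition cutoff but fails visual image review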;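 note: 0% = TNF-stimulated DMSO wells and 100% = unstimulated control wells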
Numbers without * were called inactive.

How did N#C/C(=C\c1cc(Cl)ccc1O)C(=O)NC1CCCCC1 do in these assays?
VCAM1 TNFa inh: -13; TNFa cytotox: -17; cytoskel mod: -17

Results for O=S(=O)(c1ccc(Cl)c(Cl)c1)c1snnc1-c1ccccc1 ?
VCAM1 TNFa inh: 96*; TNFa cytotox: 48; cytoskel mod: 5; E-sel TNF inh: 19

Results for CCn1nnnc1-c1ccc(OC)c(S(=O)(=O)NCc2ccccc2)c1 ?
VCAM1 TNFa inh: 4; TNFa cytotox: 0; cytoskel mod: 26; E-sel TNF inh: 88*

What do the screens show for `O=C(N/N=C/c1ccc[nH]1)c1sc2ccccc2c1Cl`?
VCAM1 TNFa inh: 38*; TNFa cytotox: 9; cytoskel mod: -44; E-sel TNF inh: -11

Results for COc1cc(CN2CCN(c3cc(C)ccc3C)CC2)cc([N+](=O)[O-])c1O ?
VCAM1 TNFa inh: 6; TNFa cytotox: -2; cytoskel mod: -10; E-sel TNF inh: 0

What do the screens show for `COc1ccc(CNC(=O)COC(=O)C2CCC(C(C)(C)C)CC2)cc1` (configuration not stated)?
E-sel TNF inh: -11

How did CCOc1cccc(C(=O)Nc2nc(-c3ccc(S(=O)(=O)N4CCOCC4)cc3)cs2)c1 do in these assays?
VCAM1 TNFa inh: -22; TNFa cytotox: -5; cytoskel mod: -17; E-sel TNF inh: 0

Results for Cc1nc2ccccc2c(=O)n1/N=C/c1ccc(O)cc1 ?
VCAM1 TNFa inh: 4; TNFa cytotox: -7; cytoskel mod: 48; E-sel TNF inh: 66*

How did CCN(CC)S(=O)(=O)N1CCC(C(=O)NC2CCCC2)CC1 do in these assays?
VCAM1 TNFa inh: 3; TNFa cytotox: -16; cytoskel mod: 2; E-sel TNF inh: 0

What do the screens show for `Cc1ccc(SCCNC(=O)c2cccc([N+](=O)[O-])c2C)cc1`?
VCAM1 TNFa inh: -14; TNFa cytotox: -3; cytoskel mod: 3; E-sel TNF inh: -18

Results for COCCN(CC(=O)NC1CCCCC1)C(=O)/C=C/C(=O)c1ccc(OC)cc1O ?
E-sel TNF inh: 89*

Results for Cn1c(=O)c(=O)n(C)c2cc(S(=O)(=O)N3CCN(c4cccc(C(F)(F)F)c4)CC3)ccc21 ?
VCAM1 TNFa inh: 19; TNFa cytotox: 2; cytoskel mod: -4; E-sel TNF inh: -1

Results for O=S(=O)(c1ccc(Br)s1)N1CCN(c2ccccc2)CC1 ?
VCAM1 TNFa inh: 84*; TNFa cytotox: 20; cytoskel mod: 36*; E-sel TNF inh: -4

How did CCOC(=O)c1ccc(NC(=O)Nc2ccc3c(c2)OCCO3)cc1 do in these assays?
VCAM1 TNFa inh: -8; TNFa cytotox: -25; cytoskel mod: 28; E-sel TNF inh: -14

Results for CC(C)(C)OC(=O)NNC(=O)NC12CC3CC(CC(C3)C1)C2 ?
E-sel TNF inh: 66*

What do the screens show for `CCCC(CCC)C(=O)NNc1cc(=O)c2c(=O)n(C)c(=O)n(C)c2[nH]1`?
VCAM1 TNFa inh: 11; TNFa cytotox: 6; cytoskel mod: -14; E-sel TNF inh: 100*

Results for Cc1noc(C)c1S(=O)(=O)N1CCC(C(=O)N2CCN(Cc3ccc4c(c3)OCO4)CC2)CC1 ?
E-sel TNF inh: 73*

How did O=c1c(N=Nc2ccc(O)cc2)c(-c2ccccc2)[nH]n1-c1ccc([N+](=O)[O-])cc1 do in these assays?
E-sel TNF inh: -29

Results for CCCCN(C(=O)CCC(=O)Nc1cc(C)on1)C(C(=O)NC(C)(C)C)c1cccc(OC)c1OC (configuration not stated) ?
VCAM1 TNFa inh: 14; TNFa cytotox: -10; cytoskel mod: -37; E-sel TNF inh: 21

How did COc1ccc(C(=O)NCC(C)C)c(OC)c1 do in these assays?
VCAM1 TNFa inh: -5; TNFa cytotox: -12; cytoskel mod: -16; E-sel TNF inh: 91*

Results for CCOC(=O)N1CCN(C(=O)C2CCN(S(=O)(=O)c3cc(OC)ccc3OC)CC2)CC1 ?
E-sel TNF inh: 72*

What do the screens show for `Cc1oc2c(C)c(O)ccc2c(=O)c1-c1cnn(-c2ccccc2)c1`?
VCAM1 TNFa inh: 13; TNFa cytotox: -15; cytoskel mod: -18; E-sel TNF inh: 59*

What do the screens show for `COc1cc(-c2nnc(-c3ccccc3)o2)cc(OC)c1OC`?
VCAM1 TNFa inh: -15; TNFa cytotox: -6; cytoskel mod: -4; E-sel TNF inh: 2

How did COc1ccc2cc(CCNC(=O)C(C)C)c(=O)[nH]c2c1 do in these assays?
E-sel TNF inh: 96*

Results for O=C(COc1ccc(/C=N/NC(=O)c2ccccc2)cc1)Nc1ccc([N+](=O)[O-])cc1 ?
VCAM1 TNFa inh: -2; TNFa cytotox: -13; cytoskel mod: 16; E-sel TNF inh: 5

What do the screens show for `O=C(CCc1ccc(Oc2cc([N+](=O)[O-])cc([N+](=O)[O-])c2)cc1)N1CCCCCC1`?
E-sel TNF inh: -14

Results for CCOC(=O)c1c(C)c(C(=O)Nc2ccc3c(c2)OCCO3)c(C)n1C ?
E-sel TNF inh: 96*

How did COCc1nnc(NS(=O)(=O)c2ccc(Br)cc2)s1 do in these assays?
VCAM1 TNFa inh: -2; TNFa cytotox: -18; cytoskel mod: 1; E-sel TNF inh: -10

What do the screens show for `Cc1ccc(S(=O)(=O)NCc2ccc(C(=O)NC3CC3)cc2)cc1`?
E-sel TNF inh: -20

Results for CCc1cc[n+](CC(=O)Nc2ccc(Cl)cc2Cl)cc1 ?
E-sel TNF inh: 77*

What do the screens show for `COC(=O)c1ccc(NC(C)=O)cc1O`?
E-sel TNF inh: -18

What do the screens show for `CCCOc1ccc(N2C(=O)CC(N(CCc3ccccc3)C(=O)c3ccccc3)C2=O)cc1` (configuration not stated)?
E-sel TNF inh: -26

Results for COc1ccc(N(Cc2ccccc2)S(=O)(=O)c2cccc(C(=O)NC3=NCCS3)c2)cc1 ?
VCAM1 TNFa inh: 7; TNFa cytotox: -20; cytoskel mod: 16; E-sel TNF inh: -37

Results for CCCCN1CC2=C(C1=O)C(c1ccc(O)cc1)NC(=O)N2C (configuration not stated) ?
E-sel TNF inh: 8

What do the screens show for `CC(C)C(=O)N(c1ccc(F)cc1)C1C=CS(=O)(=O)C1` (configuration not stated)?
VCAM1 TNFa inh: -10; TNFa cytotox: -18; cytoskel mod: 10; E-sel TNF inh: 82*

What do the screens show for `Cc1ccnc(N2CCC(C(=O)NNC(=O)COc3cccc4ccccc34)CC2)n1`?
E-sel TNF inh: 34

Results for COC(=O)C(CC(=O)c1cccc(OC)c1)c1ccc(F)cc1 (configuration not stated) ?
E-sel TNF inh: -3

How did Cc1ccc(CN2C3CCCC2CC(NC(=O)c2ccc(C)cc2)C3)cc1 (configuration not stated) do in these assays?
E-sel TNF inh: -53

Results for Cn1c(SCC(=O)NC2CCCCC2)nnc1-c1cccc(N)c1 ?
VCAM1 TNFa inh: 54*; TNFa cytotox: 2; cytoskel mod: -11; E-sel TNF inh: 3
